# Results from PubChem BioAssay (NCI).
# Several values for one entry are separate records, joined by “and”; a condition that tells them apart may be missing. Equal entries are not always repeated. Compounds without any hit were thinned out: in the full panel of roughly 83,000, 20% have a hit.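 Cell lines were cultured in 96-well plates, exposed to a single compound concentration, and assessed for percent growth 48 hours later.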 Values without a mark were called inactive. Activity calls are given as the source filed them. How the source made its calls: active means growth percent below 10; inactive means the rest.
# Tested on: MDA-MB-468 breast
# Test: NCI-60 one-dose screen, 48 h (100 = growth as untreated, 0 = no growth, -100 = all killed)
# Conditions: 10 µM unless noted
row,SMILES,growth
1,O=c1nc(-c2ccccc2)c2cc(-c3ccc(C(F)(F)F)nc3)ccc2[nH]1,104%
2,COc1ccc(-c2n/c(=C\c3c(O)[nH]c4ccc(OC)cc34)cc3c2=Nc2ccccc2-3)cc1,-46.8% (active)
3,COc1ccc2c(CCCc3ccc(Cl)cc3Cl)c3[n+](cc2c1OC)CCc1cc2c(cc1-3)OCO2,-49% (active)
4,O=C(Nc1ccncc1)C(=O)c1cn(S(=O)(=O)c2cccc3ccccc23)c2ccccc12,19.5%
5,Clc1cccc(Nc2nc(Nc3cnc4ccccc4c3)c3[nH]cnc3n2)c1,86%
6,COc1ccc(C2Nc3nc(SC)nc(N)c3N=C3c4ccccc4CCC32)cc1 (stereo not drawn),102%
7,CC1(C)CC[C@]2(C(=O)O)CC[C@]3(C)C(=CC[C@@H]4[C@@]5(C)C/C(=C/O)C(=O)C(C)(C)[C@@H]5CC[C@]43C)[C@@H]2C1,77.3%
8,C#CCn1c(-c2cc(OC)c(OC)cc2Br)nc(-c2ccccc2)c1-c1ccccc1,5.05% (active)
9,O=C1COCCN1c1ccc(NCc2cn(Cc3ccc(F)cc3)c3ccccc23)cc1,-66.9% (active)
10,CCN1C(=O)c2ccc3c4c(ccc(c24)C1=O)C(=O)N(CCCNCc1ccccc1OC)C3=O,-71.4% (active)
11,O=C1/C(=C/c2cn(-c3ccccc3)nc2-c2ccccc2)SC(=S)N1CCc1ccccc1,103%
12,O=C(O)/C=C\C(=O)Nc1cccc2ccccc12,92.2% and 111%
13,Brc1ccc(/C=C(/C2=NCCN2)n2ccc3ccccc32)cc1,50.8%
14,Cn1cc(-c2csc(-c3c[nH]c4ccc(F)cc34)n2)c2ccnc(Cl)c21,15%
15,NC(Cc1ccccc1)C(=O)NC(Cc1ccccc1)C(=O)O (stereo not drawn),102% and 92.8%
16,Cc1c(C(=O)N[C@@H](Cc2ccccc2)C(=O)C(=O)NCCc2ccccc2)[nH]c2ccccc2c1=O,110%
17,Nc1cc(O)cc2cccnc12,109%
18,COc1ccccc1-n1c(-c2ccc(O)cc2C)cn2c3c(=O)[nH]c(=O)n(C)c3nc12,88.6%
19,Nc1nc2c(ncn2[C@@H]2O[C@H](CS)[C@@H](O)[C@H]2O)c(=O)[nH]1,97.8%
20,COc1cc2c(c(OC)c1OC)CCC(c1cccc(NC(=O)c3cccc(Cl)c3)c1)O2 (stereo not drawn),60.2%
21,N=c1nc(N)ncn1-c1ccccc1,113%

row,SMILES,growth
1,CCn1c(CN2CCN(Cc3ccccc3)CC2)nc2cc(NC(=O)c3cccs3)ccc21,-86.6% (active)
2,CC1(C)CCC[C@]23C(=O)O[C@](O)(C(=O)C4=C[C@@](C)(/C=C/CCCc5ccc6ccc7cccc8ccc5c6c78)CC[C@@]42O)[C@@H]13,-70% (active)
3,Cc1nnc(-c2cc3c(ccc4ccccc43)oc2=O)c2cn(-c3ccc(Cl)cc3)nc12,96.4%
4,OCCNCCNC(Cc1ccc(Cl)cc1)c1ccccc1 (stereo not drawn),86.4%
5,O=[N+]([O-])c1cccc(-c2nc3sccn3c2-c2ccnc(NCCCNS(=O)(=O)c3ccc(Br)cc3)n2)c1,29.2%
6,OC(c1cc(-c2cccc(Cl)c2)nc2ccccc12)C1CCCCN1 (stereo not drawn),-77.5% (active)
7,CCOc1ccc(Nc2ccnc3cc(Cl)ccc23)cc1,-1.66% (active)
8,CCCCCCCCN1C(=O)/C(=c2\sc3n(c2=O)C2C(NN=3)N(CC)C(=O)N2CC)c2ccccc21 (stereo not drawn),68.3%
9,CCOC(=O)c1cnn(CC(C)O)c1NC(=O)NCc1cccc(F)c1 (stereo not drawn),105%
10,CCOC(C)=N,117%
11,CC(C)Cc1ccc([C@H](C)C(=O)O)cc1,113%
12,CC(C)(C)c1cc(O)c(O)c(C(C)(C)C)c1,40.4%
13,COc1ccc(C(Cc2ccccc2)NCCN2CCOCC2)cc1 (stereo not drawn),99.6%
14,CCN(CC)c1ccc(C(=C2C=CC(=[N+](CC)Cc3cccc(S(=O)(=O)O)c3)C=C2)c2ccc(N(CC)Cc3cccc(S(=O)(=O)O)c3)cc2)cc1,12.1%
15,C/C(=N\Nc1cc(C)c2cc(C)ccc2n1)c1ccccn1,-69% (active)
16,CCN(CC)CC#CCOC(=O)[C@]1(C)CCC[C@]2(C)[C@H]3C[C@H]4C(C(C)C)=C[C@]3(CC[C@H]21)[C@@H]1C(=O)CCC(=O)[C@@H]14,11%
17,O=C(Nc1cccc(Cl)c1)c1ccc(Cl)cc1Cl,96.9%
18,CC(=O)CC(=O)c1ccccc1.[Cu+2],96.7%
19,CCSCC1CC(O)(c2ccccc2)C(c2ccccc2)C(c2ccc(F)cc2)O1 (stereo not drawn),-18% (active)
20,Cc1ccc(S(=O)(=O)NCCNc2nccc(-c3c(-c4ccc(O)cc4)nc4sccn34)n2)cc1,85.3%
21,CCCCCO/N=C\c1c2c(O)c3c(O)c(C)c4c(c3c1O)C(=O)C(C)(O/C=C\C(OC)C(C)C(OC(C)=O)C(C)C(O)C(C)C(O)C(C)/C=C\C=C(\C)C(=O)N2)O4 (stereo not drawn),0.538% (active)

row,SMILES,growth
1,N#Cc1ccc(/C=C/c2cn(-c3ccccc3)nc2-c2cccc([N+](=O)[O-])c2)cc1,64.7%
2,CC1(C)Oc2cc3oc(=O)ccc3cc2C[C@@H]1OCCOS(=O)(=O)c1ccc(C#N)cc1,90.6%
3,COc1ccc(-c2nc3sccn3c2/C=C/C(=O)c2cc(OC)c(OC)c(OC)c2)cc1OC,-13.4% (active)
4,Cc1ccc2[nH]c(=O)cc(-n3nncc3COc3ccc(C=O)cc3)c2c1,114%
5,Clc1ccc(Sc2cnc(-c3ccccc3)o2)cc1,111%
6,CCN(C(C)=O)c1ccc([N+](=O)[O-])cc1,103%
7,S=c1ccc2ccccc2[nH]1,98% and 116%
8,COc1ccc(-c2c(N)n[nH]c2-c2cc(OC)c(OC)c(OC)c2)cc1,-0.0987% (active)
9,CN(C)CCCC1(c2ccc(F)cc2)OCc2cc(-c3cccc4[nH]ccc34)ccc21 (stereo not drawn),-34.5% (active)
10,C#C[C@]1(O)CC[C@H]2[C@@H]3CC=C4c5sc(N(C)c6ccccc6)nc5CC[C@]4(C)[C@H]3CC[C@@]21C,76.2%
11,COC(=O)c1cccc(NC(=O)c2ccc(-c3cccc(N)c3)o2)c1,99.7%
12,Cc1ncc(C(=O)Nc2ccc(CN3CCN(C)CC3)c(C(F)(F)F)c2)cc1C#Cc1cnc(N)c2cnccc12,-6.82% (active)
13,COc1ccc(Cn2cc3c(c2-c2ccccc2)CCc2cnoc2-3)cc1N,10.4%
14,O=C(N=Nc1c(O)[nH]c2ccccc12)c1cc(-c2ccccc2)on1,109%
15,COc1ccc(S(=O)(=O)NCCNc2nccc(-c3c(-c4cccc([N+](=O)[O-])c4)nc4sccn34)n2)cc1,69.7%
16,Cc1cc2c(-c3nc4ccccn4c3NC34CC5CC(CC(C5)C3)C4)c(O)c(O)cc2c(O)c1-c1c(C)cc2c(-c3nc4ccccn4c3NC34CC5CC(CC(C5)C3)C4)c(O)c(O)cc2c1O,-10.7% (active)
17,O=Cc1cc2ccccc2nc1Oc1ccc(C(F)(F)F)cc1,90.7%
18,O[C@H]1[C@H]2c3cc4c(cc3CN3CCC(=C[C@@H]1O)[C@H]23)OCO4,20.7%
19,Cc1ccc(-c2nc3nc(-c4ccccc4)nc(N4CCCNCC4)c3o2)cc1,-67.5% (active)
20,NC(=S)N/N=C/c1cc(-c2cccc(N)c2)ccn1,-11.8% (active)
21,NC(=O)c1cccc(-c2cc(C(N)=O)ccc2Cl)c1,53.4%

row,SMILES,growth
1,COc1ccc2nc(-c3ccc(Cl)cc3)cc(-c3nnc(SC/C(=N\O)c4ccccc4)n3-c3ccccc3)c2c1,60.4%
2,CCCCCCCCn1ccc2cc(NC(=O)Cn3cc(CN4CCCC4)nn3)ccc21,16.1%
3,N=C(N)c1ccc(-c2ccc(-c3ccc(Cl)c(Cl)c3)s2)cc1,-61.6% (active)
4,N#Cc1cc(-c2nc3ccccc3s2)c(=O)n(NS(=O)(=O)c2ccccc2)c1N,118%
5,C=CCN1C(=O)c2cccc3c(-c4ccc5c(c4)ncn5C4CCCCC4)ccc(c23)C1=O,34.6%
6,Cc1[nH]c2ccc(F)cc2c1CCNC(=O)C1CCN(C(=O)c2ccccc2)CC1,87.7% [25 µM]
7,COC(=O)Cc1nc(C#N)c(N(C)C)o1,97.8%
8,C=CCn1c(-c2ccc(-c3nc4ccc(C)cc4[nH]3)cc2)n[nH]c1=S,95.6%
9,O=C(O)COc1ccccc1F,93.5%
10,C#C[C@]1(O)CC[C@H]2[C@@H]3CC=C4c5sc(-c6ccc7c(c6)OCO7)nc5CC[C@]4(C)[C@H]3CC[C@@]21C,51.5%
11,COc1cc(OC)cc(-c2ccc(-c3ccc(C(=N)N)o3)o2)c1,10.5%
12,Cn1cc(-c2cnn3c(N)c(Br)c([C@@H]4CCCNC4)nc23)cn1,67.5%
13,O=C1/C(=C/c2ccccn2)NC(=S)N1c1ccccc1Cl,36%
14,CC1=C([Se]CC(OC(=O)[C@@H](CO)NC(=O)OC(C)(C)C)C(=O)NCCCCCC(=O)OCc2ccccc2)C(=O)c2ccccc2C1=O (stereo partly drawn),-83.7% (active)
15,CCCCN(CCCC)c1cc(C(=O)CCCCCN)c2ccccc2n1,84.5%
16,Cc1ccnc2c1ccc1c(C)ccnc12,-17.8% (active)
17,CC(C)(CCN=C(N)Nc1ccccn1)c1ccc(C(F)(F)F)cc1,3.96% (active)
18,O=[N+]([O-])c1ccc(Sc2ncccn2)c([N+](=O)[O-])c1,5.95% (active)
19,CCN1C(=O)N(CC)C2C1NN=c1s/c(=C\c3ccccn3)c(=O)n12 (stereo not drawn),-26.9% (active)
20,c1ccc(CCc2ccccc2-c2cc(-c3ccccc3)on2)cc1,93.8%
